Measurements as given in PubChem BioAssay (EPA / NIEHS).
Activity calls are given as the source filed them. How the source made its calls: active means hit-call score of the fitted dose curve at least 0.9, where 1 is the maximum; inactive means score below 0.9.

Read-out: Tissue Factor, F3 (gene 2152)
Test: BSK_CASM3C_TissueFactor: BioMAP Diversity Plus: CASM3C Assay for Tissue Factor Biomarker Activity (AID 2283052);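 further: cell surface tissue factor protein level read by ELISA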
Conditions: primary human coronary artery smooth muscle cells; actives raise or lower the signal

Compound | outcome
CC1(C)CCC(=Cc2ccc(Cl)cc2)C1(O)Cn1cncn1 (stereo not given) | inactive
CC1(C)C(C(=O)OC(C#N)c2cccc(Oc3ccccc3)c2)C1(C)C (stereo not given) | inactive
CCOP(=O)(OCC)Oc1nc(Cl)c(Cl)cc1Cl | inactive
CCSC(=O)N1CCCCCC1 | inactive
CCCN(CC)CC1COC2(CCC(C(C)(C)C)CC2)O1 (stereo not given) | inactive
COCC(=O)N(c1c(C)cccc1C)C(C)C(=O)OC (stereo not given) | inactive
Clc1cccc(C(Cl)(Cl)Cl)n1 | inactive
CC1(C)C(C=C(Cl)Cl)C1C(=O)OC(C#N)c1cccc(Oc2ccccc2)c1 (stereo not given) | inactive
Nc1c(Cl)c(Cl)nc(C(=O)O)c1Cl | inactive
CC(C)(C)C(=O)C(Oc1ccc(Cl)cc1)n1cncn1 (stereo not given) | inactive
CCOc1nc(F)cc2nc(S(=O)(=O)Nc3c(Cl)cccc3Cl)nn12 | inactive
C=C(C)CN(CC)c1c([N+](=O)[O-])cc(C(F)(F)F)cc1[N+](=O)[O-] | inactive
N#Cc1c[nH]cc1-c1cccc2c1OC(F)(F)O2 | inactive
CS(=O)(=O)c1ccc(C(=O)C2C(=O)CCCC2=O)c([N+](=O)[O-])c1 | inactive
COC(=O)c1c(C(F)F)nc(C(F)(F)F)c(C2=NCCS2)c1CC(C)C | inactive
CCNP(=S)(OC)O/C(C)=C/C(=O)OC(C)C (stereo not given) | inactive
CC(C)Oc1cccc(NC(=O)c2ccccc2C(F)(F)F)c1 | inactive
CS(=O)(=O)c1cc(C(F)(F)F)ccc1C(=O)c1cnoc1C1CC1 | inactive
CCC(C)n1c(=O)[nH]c(C)c(Br)c1=O (stereo not given) | inactive
CCOC(=O)C(C)OC(=O)c1cc(Oc2ccc(C(F)(F)F)cc2Cl)ccc1[N+](=O)[O-] (stereo not given) | inactive
